Reference: PubChem BioAssay (Tox21)
Records with an inconclusive call do not appear. A call without a number means that no potency is given here. A number with no mark means an inactive call. Calls of active or inactive are those of the source. The call rests on the fitted dose curve; in most records, active means well fitted activation curve with a large enough effect in the repeat runs; inconclusive means weak or mixed curves; inactive means flat fitted curve, though single readings scatter. Non-standard residues stand in square brackets, D forms with d. Residues, ends and D or L forms follow the SMILES beside them. *: point of attachment. Sta = CC(C)C[C@H](N)[C@@H](O)CC(=O)O; Isovaleryl = CC(C)CC(=O)*

Experiment: A CellTox Green Cytotoxicity Assay to monitor cytotoxicity in HepG2 cells - 24 hour (AID 1224878); further: nearly all actives have a fitted effect of over 45% in size
Details: CellTox Green fluorescence; series mostly up to 76.8 µM
Excerpt: National Center for Advancing Translational Sciences [NCATS]
NIH Chemical Genomics Center [NCGC]
U.S. Environmental Protection Agency [EPA]
National Institutes of Environmental Health Sciences [NIEHS]
National Toxicology Program [NTP]
Cell-based models are critical for drug discovery. Determining the natural cytotoxic effects resulting from test compounds is an essential research activity. A CellTox Green Cytotoxicity Assay to monitor cytotoxicity in real time of continues cell culture during 40 hours of the compound treatment was used to screen Tox21 10K library compounds in HepG2 cells. CellTox Green Cytotoxicity Assay is a nonlytic, homogeneous, biofluorescent method to measure cytotoxicity in cell culture after experimental manipulation. The assay system uses a proprietary asymmetric cyanine dye that is excluded from viable cells but preferentially stains the dead cell's DNA. […] Viable cells produce no appreciable increases in fluorescence. Therefore, the fluorescence signal produced by the binding interaction with dead cell DNA is proportional to cytotoxicity.
The mixture of HepG2 cell suspension and reagents were dispensed at 600cells/6 ul/well in 1536-well tissue culture treated black solid bottom plates using a Multidrop dispenser. After the assay plates were incubated at a 37 C/5% CO2 incubator for 5 hours, 23 nL of compounds dissolved in DMSO, positive and negative controls was transferred to the assay plate by a pintool work station. The plates were incubated at 37 C for 40 hours. The fluorescence intensity were measured at 0h, 8h, 16h, 24h, 32h and 40h time points using ViewLux plate reader during compound treatment.

Row | SMILES | Potency | cytotoxicity
1 | C=CC(=O)CC | inactive | –
2 | COC(=O)C(c1ccccc1Cl)N1CCc2sccc2C1 (stereo not given) | inactive | –
3 | N=C(N)N1CCc2ccccc2C1 | – | -11.7% [at 6.97 µM]
4 | CC(C)(C)C(=O)CC(=O)C(C)(C)C | inactive | –
5 | CC(=O)OCC(=O)[C@@]1(O)CC[C@H]2[C@@H]3CCC4=CC(=O)C=C[C@]4(C)[C@H]3[C@@H](O)C[C@@]21C | inactive | –
6 | CCOC(=O)CC(C(C)=O)C(C)=O | inactive | –
7 | O=C1CC2(CCCC2)CC(=O)N1CCNCC1COc2ccccc2O1 (stereo not given) | inactive | –
8 | COc1cc(OC)cc(OC)c1 | inactive | –
9 | C=CCCCCCCCCOC(C)=O | inactive | –
10 | CC(C)c1cc(C(C)C)cc(C(C)C)c1 | inactive | –
11 | Cc1ccc(N)nc1 | inactive | –
12 | C=COCCCCO | inactive | –
13 | Cc1ccc(O)c([N+](=O)[O-])c1 | inactive | –
14 | CCOC(=O)COc1ccc2c(C)c(CCN(CC)CC)c(=O)oc2c1Cl | inactive | –
15 | C=CCN1CCc2nc(N)sc2CC1 | inactive | –
16 | O=Cc1ccc(C(=O)O)cc1 | inactive | –
17 | CC/C=C/CCCCCCCCCCOC(C)=O | inactive | –
18 | CC(C)CC(O)Cc1ccccc1 (stereo not given) | inactive | –
19 | CCCCN(CCCC)CCCCCCN(CCCC)CCCC | inactive | –
20 | CC(=O)Oc1ccc(C(C)=O)cc1 | inactive | –

Row | SMILES | Potency | cytotoxicity
21 | O=C1CCCc2c(O)cccc21 | inactive | –
22 | CC(=O)/C=C/C=C1/C2CCC(C2)C1(C)C (stereo not given) | inactive | –
23 | COc1cc(S(N)(=O)=O)cc(C(=O)O)c1OC | inactive | –
24 | Cc1cc(C)c(N)c(Cl)c1 | inactive | –
25 | C=CCn1cc[n+](C)c1 | inactive | –
26 | CCN1CCN(C(=O)N[C@@H](C(=O)N[C@@H]2C(=O)N3C(C(=O)O)=C(CSc4nnnn4C)CS[C@H]23)c2ccc(O)cc2)C(=O)C1=O | inactive | –
27 | CC1(C)CC(N)CC(C)(C)N1 | inactive | –
28 | O=C(CCBr)N1CCN(C(=O)CCBr)CC1 | inactive | –
29 | CC(C)(C)C(=O)NCCCC(=O)O | inactive | –
30 | C[C@H]1COc2c(C3(N)CC3)c(F)cc3c(=O)c(C(=O)O)cn1c23 | inactive | –
31 | C=C(C)C(=O)OCCOC1CC2CC1C1C=CCC21 (stereo not given) | inactive | –
32 | CC1(C)S[C@@H]2[C@H](NC(=O)Cc3ccccc3)C(=O)N2[C@H]1C(=O)O (tested in a mixture with another compound) | inactive | –
33 | CCCCC(O)/C=C(C)/C=C/C=C/C(=O)N1CCCC1=O (stereo not given) | inactive | –
34 | C/C=C(\C)C=O | inactive | –
35 | CC(C)CC(=O)N[C@H](C(=O)N[C@H](C(=O)N[C@@H](CC(C)C)[C@@H](O)CC(=O)N[C@@H](C)C(=O)N[C@@H](CC(C)C)[C@@H](O)CC(=O)O)C(C)C)C(C)C (Isovaleryl-VV[Sta]A[Sta]-OH) | inactive | –
36 | CCc1ncc(C)[nH]1 | inactive | –
37 | O=P(O)(O)C(O)(Cc1cccnc1)P(=O)(O)O | inactive | –
38 | CCCCCCCCCCCCCCBr | inactive | –
39 | C/C(Cl)=C/CCl | inactive | –
40 | N=C(N)N | inactive | –
